Cruzain inh noDet = qHTS Assay for Promiscuous and Specific Inhibitors of Cruzain (without detergent). hit rate 2.3% among 200,000. AID 1476, 2009. Cruzipain (Trypanosoma cruzi), P25779. purified cruzain, Z-FR-AMC fluorescence, no detergent. Potency, µM, for the others: max response, negative = inhibition, most hits filed as inhibitors;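 further: plate controls were enzyme without inhibitor for no effect and buffer without enzyme for full effect; nearly all actives have a fitted effect of over 40% in size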
Target sequence (P25779 123-467 limits assumed): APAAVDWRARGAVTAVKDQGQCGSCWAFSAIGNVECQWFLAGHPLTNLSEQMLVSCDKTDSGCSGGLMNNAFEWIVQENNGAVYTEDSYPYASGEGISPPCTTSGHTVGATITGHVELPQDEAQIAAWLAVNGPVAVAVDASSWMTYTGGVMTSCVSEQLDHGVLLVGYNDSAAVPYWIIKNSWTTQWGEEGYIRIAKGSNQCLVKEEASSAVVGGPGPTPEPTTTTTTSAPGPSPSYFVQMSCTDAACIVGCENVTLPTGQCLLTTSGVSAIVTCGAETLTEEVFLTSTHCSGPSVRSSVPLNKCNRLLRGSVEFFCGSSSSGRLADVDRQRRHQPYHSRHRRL
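Detergent-free condition (0.00005% Triton X-100) in acetate buffer pH 5.5 with DTT. 1.5 nM enzyme and compound were pre-mixed 15 min, then 2 uM Z-FR-AMC substrate added; reaction progress from fluorescence change between first and third reads (60 s).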
Cruzain inh Det = qHTS Assay for Promiscuous and Specific Inhibitors of Cruzain (with detergent); Cruzipain (Trypanosoma cruzi), P25779; purified cruzain, Z-FR-AMC fluorescence, 0.01% Triton; Potency, µM, without a hit: max response, negative = inhibition, actives largely listed as inhibitors; hit rate 0.43% among 200,000; AID 1478, 2009;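 further: plate controls were neutral wells for no effect and buffer without enzyme for full effect; nearly all actives have a fitted effect of over 40% in size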
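Cruzain (1.5 nM) preincubated 15 min at RT with compound in 100 mM sodium acetate pH 5.5, 5 mM DTT, 0.01% Triton X-100. Reaction started with 2 uM Z-FR-AMC; AMC fluorescence (ex 360/em 450 nm) change over 60 s gave rate.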
Active calls of the source: *; ? = inconclusive; / = no result shown; ! = a repeat was not active. Compounds with a hit are over-represented: about 2.5% of the library has one in this group of screens. The call rests on the fitted dose curve; in most records, active means well fitted curve in the direction sought with a large enough effect; inconclusive means small, poorly fitted or top-dose-only effect, or another doubt; inactive means no such curve, though single readings can be large; an effect the other way counts as inactive or inconclusive. Potency means the concentration at half of the fitted maximal effect.

SMILES	Cruzain inh noDet	Cruzain inh Det
O=S(=O)(c1ccc(N2CCC(c3ccc(Cl)cc3)=N2)cc1)N(CCO)CCO	?	4%
CC/C(=C(\c1ccccc1)c1ccc(OCCN(C)C)cc1)c1ccc(O)cc1	-4%	1%
CSCC[C@H](NC(=O)OC(C)(C)C)c1nnc(SCc2ccccc2)o1	-5%	-3%
CCCNc1nc(N2CCOCC2)nc(N2CCOCC2)n1	4%	3%
CC(C)(SCc1ccccc1)[C@H](N)C(=O)O	-5%	1%
CCOC(=O)c1c(-c2ccccc2)oc2ccc(NS(=O)(=O)c3cc(C)c(C)cc3C)cc12	7.9µM*	-3%
Cc1ccc(Cn2ccc(NC(=O)c3cc4nc5c(c(C(F)(F)F)n4n3)CCc3ccccc3-5)n2)cc1	0%	3%
COc1cccc(NC(=O)Cn2nnc(-c3nc(-c4ccccc4)no3)c2N)c1	?	-2%
O=C(N=Nc1c(O)[nH]c2ccccc12)c1cccc(S(=O)(=O)N2CCCCC2)c1	-17%	4%
Cc1nc(NC(=O)c2ccco2)sc1-c1csc(Nc2ccc(Cl)cc2)n1	13µM*	-2%
CCc1ccc(CNC(=O)c2sc3ncccc3c2-n2c(C)ccc2C)cc1	-5%	-10%
NC(=O)c1c(NC(=O)c2ccc(S(=O)(=O)N(CCCl)CCCl)cc2)sc2c1CCCCC2	4µM*	1%
O=C(COC(=O)CNC(=O)c1ccc(Cl)cc1)Nc1ccc(Cl)cc1C(F)(F)F	6.3µM*	8.9µM*
Cc1ccccc1NC(=O)Cn1c(=O)n(CCC(=O)NCc2ccc3c(c2)OCO3)c(=O)c2sccc21	-9%	-3%
CCC(Oc1ccccc1)C(=O)Nc1ccc(O)c(-c2nc3cc(C)ccc3o2)c1 (configuration not stated)	-4%	-1%
O=C(Nc1nnc(-c2ccccc2SCc2ccccc2)s1)Nc1ccccc1F	3.2µM*	-1%
COc1ccc(-c2csc(NC(=O)c3ccc(S(=O)(=O)N4CCc5ccccc5C4)cc3)n2)cc1	5µM*	0%
O=[N+]([O-])c1ccc(N/N=C/c2cn(Cc3ccc(F)cc3)c3ccccc23)nc1	7.9µM*	-9%
CCc1cccc(C)c1NC(=O)c1cnn(-c2ccc(OC)cc2)c1C1CCN(C(=O)OC(C)(C)C)CC1	?	-6%
Cc1cccc(C(c2sc3nc(-c4ccco4)nn3c2O)N2CCOCC2)c1 (configuration not stated)	5%	-4%
CN(C)c1ccccc1	-1%	0%
O=C1NC(=O)c2c1c1c3ccccc3[nH]c1c1[nH]c3ccccc3c21	8.9µM*	-1%
COc1cccc(NC(=O)Nc2nnc(-c3ccccc3SCc3ccccc3)s2)c1	3.2µM*	5%
CCN(CC)c1nc(SCC(=O)O)nc(N(CC)CC)n1	-2%	3%
Cn1c(=O)c2ncn(CC(=O)Nc3ccc4c5c(cccc35)CC4)c2n(C)c1=O	13µM*	13µM*
SMILES	Cruzain inh noDet	Cruzain inh Det
COc1ccc(C2C(=O)N(C3CCCCCC3)CC(=O)N2CCC2=CCCCC2)cc1 (configuration not stated)	-6%	1%
CN(C)c1ccc(C(=C2C=CC(=[N+](C)C)C=C2)c2ccccc2)cc1	25µM*!	0%
O=C(CSc1nc(C2CC2)nc2ccccc12)N1c2ccccc2Sc2ccc(C(F)(F)F)cc21	4µM*	2%
Cc1cc(C)c2nc(SCC(=O)Nc3ccc(S(=O)(=O)N4CCCC4)cc3)c(C)cc2c1	13µM*	-8%
Cc1oc2ccc(OCc3ccc(F)cc3)cc2c1C(=O)O	-12%	-3%
COc1cccc(CNC(=O)CCc2c(C)c3ccc(O)c(C)c3oc2=O)c1	-20%	?
CCOc1ccc(CNC(=O)c2ccc(NC(=O)N3CCSc4ncccc43)cc2)cc1OC	-1%	-10%
Cc1cc(/C=C2\Cc3ccccc3C2=O)c(C)n1-c1ccccc1	16µM*	-8%
O=C1CCC/C(=N/NC(=O)c2ccc(CN3c4cccc5cccc(c45)S3(=O)=O)cc2)C1	-2%	-5%
O=c1c(CCc2ccccc2)nc2cnc(N3CCNCC3)nc2n1-c1ccccc1	-2%	1%
CCOC(=O)c1ccc(OCC2c3cc(OC)c(OC)cc3CCN2C(=O)c2ccc(S(=O)(=O)N3CCCC3)cc2)cc1 (configuration not stated)	?	1%
Cc1ccc(S(=O)(=O)OC2CCN(C)CC2)cc1	5%	-2%
CC(=O)c1ccc(-c2ccc(-c3cc(=O)oc4c(C(C)C)ccc(C)c34)cc2)cc1	8.9µM*	-2%
CC(NC(=O)Cn1c(=O)oc2cc(S(=O)(=O)N3CCCC3)ccc21)c1ccccc1 (configuration not stated)	?	1%
O=c1cc(-c2ccccc2)oc2cc(O[C@@H]3O[C@H](CO)[C@@H](O)[C@H](O)[C@H]3O)c(O)c(O)c12	7%	-3%
CCOC(=O)c1ccc(NC(=O)CCc2c(C)nc3c(c(C)nn3C)c2C)cc1	?	-14%
COc1ccccc1CCNC(=O)Cc1c(C)c2cc(Cl)c(O)cc2oc1=O	?	8%
COc1ccc2nc(SCC(=O)Nc3ccc(S(=O)(=O)N4CCCC4)cc3)c(C#N)cc2c1	13µM*	-2%
COc1ccc(C(=O)Nc2ccc3c(c2)CCCN3S(=O)(=O)c2ccc(C)cc2)cc1	?	-3%
O=C1OCCN1C(=O)[C@H]1[C@H](c2ccc([N+](=O)[O-])cc2)C(c2ccccc2)=NN1c1ccccc1	?	4%
Cc1ccc2nc3c(cc(C(=O)NCc4cccnc4)c(=N)n3C(C)C)c(=O)n2c1	?	32µM*
CCOc1ccc(NC(=O)CSc2nnc(NC(=O)Nc3ccccc3)s2)cc1	14%	0%
COc1cc2nncc(SCc3ccc(Cl)c(Cl)c3)c2cc1OC	-2%	2%
O=C(Cc1ccccc1)NC(=S)Nc1cc(C(F)(F)F)ccc1Cl	-4%	-1%
CCCCOC(=O)CCN1C(=O)/C(=C2\SC(=S)N(CCC(=O)OCCCC)C2=O)SC1=S	13µM*	-20%
SMILES	Cruzain inh noDet	Cruzain inh Det
CC1=Nc2cc(C(=O)NC3CCCCC3)ccc2Sc2ccc(Cl)cc21	25µM*	-5%
Cc1ccc(NC(=O)/C(C#N)=C\c2ccc(Cl)cc2Cl)cc1C	-12%	-4%
Cc1cccc(N2CCn3c2nc2c3c(=O)n(C/C=C/c3ccccc3)c(=O)n2C)c1	4%	3%
CCOC(=O)c1sc(NC(=O)c2ccncc2)c(C#N)c1C	-9%	-12%
O=C(CN1CCCN(Cc2ccccc2Cl)S1(=O)=O)NCc1ccccc1	5%	-3%
CCOc1ccc(S(=O)(=O)N(CC(=O)Nc2ccc3c(c2)OCO3)c2ccccc2)cc1	-2%	-1%
COc1cc(NC(=O)c2cc(-c3cccc(OC)c3)n[nH]2)cc(OC)c1	13%	-8%
COc1cc2ncc3c(-c4ccccc4)nn(-c4ccc(C)cc4)c3c2cc1OC	?	-1%
O=C(CSc1ncnc2c1oc1ccccc12)Nc1cccc(Cl)c1	-11%	-3%
CC(C)(O)[C@@H]1CCC[N+]2(C)CCCC[C@H]12 (some centres not stated)	-9%	4%
